Source: PubChem (National Center for Advancing Translational Sciences (NCATS))
Only a selection was taken, and hits are over-represented in it overall.
IL-1B inflam inh: blocks inflammasome-driven IL-1 beta release. THP-1 LPS/ATP IL-1B secretion, AlphaLISA, 16 h; active compounds read low. activity change, % at 57.5 µM. actives 4.7% (n = 360,000). AID 743279; in the data active means activity change below about -50%; inconclusive means mostly about -30% to -49%
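THP-1 cells pretreated 1 hr with compounds (up to 57.5 uM final), then stimulated with LPS (250 ng/mL final) plus ATP (1.25 mM final); secreted IL-1B measured by AlphaLISA after 16 hr, decreased signal indicating inhibition.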
HT1080NT lethal: kills 2HG-producing HT-1080-NT fibrosarcoma cells; HT-1080-NT fibrosarcoma viability, CellTiter-Glo ATP luminescence, 48 h; Potency, µM (highest dose often 46.1 µM), for inactives: at the highest dose activity, negative = less viability, usual class: cytotoxic; actives 1.6% (n = 360,000); AID 686970;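 further: NT is the 2HG producing partner of a matched IDH1 knockdown line; potency means the concentration at half of the fitted maximal effect; 0% = DMSO-treated cells and -100% = media-only wells without cells; nearly all actives have a fitted effect of over 55% in size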
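HT-1080-NT fibrosarcoma cells (2HG-overproducing), 750 cells/well in RPMI with 5% FBS, dosed after 2 h and incubated 48 h at 37C. CellTiter-Glo luminescence normalized to DMSO and no-cell wells; concentration-response curves fitted and classed.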
HT1080 IDH1KD tx: toxicity to HT-1080 IDH1 knockdown cells (counter line); HT-1080 IDH1 knockdown viability, ATP luminescence, 48 h; Potency, µM (top dose mostly 46.1 µM), without a hit: at the highest dose activity, negative = toxicity, most hits filed as cytotoxic; actives 2% (n = 360,000); AID 686971;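 further: potency means the concentration at half of the fitted maximal effect; 0% = DMSO wells and -100% = cell-free medium wells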
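In this qHTS, HT-1080 cells depleted of IDH1 are exposed for 48 h at 37 °C to compound titrations. Toxicity is scored from CellTiter-Glo luminescence, with DMSO as full viability and medium alone as none.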
DT40 TDP1 no CPT: qHTS for Inhibitors of human tyrosyl-DNA phosphodiesterase 1 (TDP1): qHTS in cells in absence of CPT | DT40 Tdp1-/- hTDP1 cells, no CPT, ATP luminescence, 48 h | Potency, µM (top dose mostly 46.2 µM), without a hit: top-dose activity change, negative = growth inhibition, most hits filed as inhibitors | actives 15% (n = 420,000); further: potency means the concentration at half of the fitted maximal effect; nearly all actives have a fitted effect of over 55% in size
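Compound effects on proliferation are scored in DT40 Tdp1-/-;hTDP1 cells in the absence of CPT. ATP levels (CellTiter-Glo luminescence) are recorded after a ≥48 hr, 37 °C incubation.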
ALOX12 inh: blocks human arachidonate 12S-lipoxygenase | AID 1671190 | purified 12hLO, xylenol orange hydroperoxide absorbance | P18054 | actives 1.1% (n = 580,000) | Potency, µM (highest dose often 108 µM), for inactives: top-dose activity change, negative = inhibition, hits mostly inhibitors; further: potency means the concentration at half of the fitted maximal effect
Target sequence (P18054 whole entry, looked up): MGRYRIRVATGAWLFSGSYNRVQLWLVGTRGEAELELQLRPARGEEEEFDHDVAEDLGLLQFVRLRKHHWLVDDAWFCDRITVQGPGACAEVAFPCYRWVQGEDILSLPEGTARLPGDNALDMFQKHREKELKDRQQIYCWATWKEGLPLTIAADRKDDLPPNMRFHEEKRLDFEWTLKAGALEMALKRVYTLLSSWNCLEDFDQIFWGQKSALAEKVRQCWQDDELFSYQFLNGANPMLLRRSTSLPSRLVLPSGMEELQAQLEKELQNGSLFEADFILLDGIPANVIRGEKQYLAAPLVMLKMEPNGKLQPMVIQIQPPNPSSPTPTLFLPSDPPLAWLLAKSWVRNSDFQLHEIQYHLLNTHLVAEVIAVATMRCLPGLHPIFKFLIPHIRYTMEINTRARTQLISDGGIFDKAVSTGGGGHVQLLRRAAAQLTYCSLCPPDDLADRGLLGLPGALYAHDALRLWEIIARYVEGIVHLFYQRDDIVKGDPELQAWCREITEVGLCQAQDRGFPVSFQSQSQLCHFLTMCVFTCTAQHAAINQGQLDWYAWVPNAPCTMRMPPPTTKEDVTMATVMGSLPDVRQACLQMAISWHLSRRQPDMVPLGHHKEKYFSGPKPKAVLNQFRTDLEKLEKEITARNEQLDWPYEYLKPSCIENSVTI
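Purified human 12hLO at 150 nM in 25 mM Hepes, 0.01% Triton X-100, pH 7.0, preincubated 15 min at room temperature with compound. Reaction started with 40 uM arachidonic acid, 30 min at room temperature. Hydroperoxide measured by Fe-xylenol orange, 573/405 nm absorbance ratio.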
TDP1 cell CPT: growth inhibition of DT40 Tdp1-/-;hTDP1 cells with camptothecin (screen for TDP1 inhibitors); actives 12% (n = 420,000); chicken DT40 Tdp1-/-;hTDP1 cells + 20 nM CPT, ATP luminescence, 48 h; Potency, µM (top dose mostly 46.2 µM), for inactives: top-dose activity change, negative = growth inhibition, actives largely listed as inhibitors; further: potency means the concentration at half of the fitted maximal effect; nearly all actives have a fitted effect of over 55% in size
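Chicken DT40 Tdp1-/- cells complemented with human TDP1, 400 cells/well, exposed to compounds plus 20 nM camptothecin for at least 48 h at 37 C; viability read as ATP content by CellTiter-Glo luminescence.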
* hit, by the source's call; ? = inconclusive; . = no result shown; [ ] = dose if it differs, or a comment. Unless noted, the call rests on the fitted dose curve; in most records, active means well fitted curve in the direction sought with a large enough effect; inconclusive means small, poorly fitted or top-dose-only effect, or another doubt; inactive means no such curve, though single readings can be large; an effect the other way counts as inactive or inconclusive. Unless noted, on the % scale 0 is the no-effect control and ±100 the full control effect.

SMILES | IL-1B inflam inh | HT1080NT lethal | HT1080 IDH1KD tx | DT40 TDP1 no CPT | ALOX12 inh | TDP1 cell CPT
CN1C[C@H](NC(=O)NC2(c3ccccc3)CCOCC2)CCC[C@@H](C(=O)NCc2cc(F)cc(F)c2)CC1=O | . | . | . | . | 22µM* | .
Cc1cc(C)n(-c2ccn(Cc3ccc(Cl)cc3Cl)c(=O)n2)n1 | -17 | -15% | -22% | 16µM* | ? | 21µM*
S=C(NCCCc1ccccc1)Nc1ccccc1 | 32 | -12% | 0% | ? | ? | 23µM*
COc1ccc(-c2cnc3c(NC(C)=O)cc(-c4cccc(C(=O)NCCO)c4)cn23)cc1OC | -55* | -18% | -17% | 21µM* | 10% | 21µM*
Cc1ccc(NC(=O)C2CCN(C(=O)c3ncn4c3COC(c3ccccc3)C4)CC2)cc1C (centres undefined) | . | . | . | . | 9% | .
Cn1c(=O)c2cc(S(=O)(=O)Nc3cc(C(=O)O)cc(C(=O)O)c3)ccc2n(C)c1=O | 0 | 7% | 5% | -2% | -5% | -4%
COc1ccc(C(C[N+](=O)[O-])c2c(-c3ccccc3)cc3ccccn23)c(OC)c1 (centres undefined) | -11 | ? | ? | 5.2µM* | 1.6µM* | 2.9µM*
CN(C)CCC(=O)N1c2ccccc2Sc2ccc(C(F)(F)F)cc21 | -3 | 1% | 4% | ? | ? | 23µM*
CCC(CO)Oc1cc(NCc2ccc(O)cc2)c2ncn(C(C)C)c2c1 (centres undefined) | -11 | -7% | -6% | -15% | -11% | ?
O=C(NCCc1ccccc1)c1ccc(Cl)c(S(=O)(=O)N2CCCC2)c1 | 12 | -2% | -1% | ? | . | ?
CCOC(=O)COc1ccc2c(C)c(C)c(=O)oc2c1C | . | . | . | . | -19% | .
CCCCOC(=O)c1ccc(NC(=S)NC(=O)c2c(Br)c(C)nn2C)cc1 | 16 | -16% | -19% | 21µM* | 2% | ?
Cn1cc(CNCc2cn(C)nc2-c2ccc(C3CCCCC3)cc2)cn1 | -71* | ? | ? | 18µM* | 0% | ?
COCCN(CCOC)c1nc(-c2ccc(Cl)cc2)nc2ccccc12 | 34 | 2% | -10% | 13µM* | 0% | 18µM*
CCN(Cc1ccccc1)S(=O)(=O)c1ccc(C(=O)N2CCN(c3nc4ccccc4s3)CC2)cc1 | -19 | 18% | 13% | 9.2µM* | 0% | 15µM*
O=C(Nc1cccnc1Oc1ccccc1)c1cc(F)ccc1Br | . | . | . | . | 58% | .
COc1ccc(Cl)cc1NC(=O)CSc1nc(=O)n(CCN(C)C)c2c1CCCC2 | ? | -14% | -1% | ? | 4% | 16µM*
C=CCOc1ccc(/C=C/C(=O)OCC(=O)N2CCN(S(=O)(=O)c3ccc(C)cc3C)CC2)cc1 | 15 | 2% | 14% | 7.3µM* | 23% | ?
COc1ccc2c(C)c(CCC(=O)NCCc3ccc(OC)c(OC)c3)c(=O)oc2c1 | . | . | . | ? | -20% | 13µM*
Cn1nc(C(=O)OCCOc2ccccc2)c2ccccc2c1=O | . | . | . | . | 6% | .
O=C(COc1ccccc1)Nc1ccc([C@@H](O)[C@H]2COCC(=O)N2CC2CC2)cc1 | . | . | . | . | 47%[176 µM] | .
CC(NC(=O)c1nccnc1N)c1ccccc1Br (centres undefined) | . | . | . | . | 0% | .
O=C(NCCc1ccc(Cl)cc1)C1COc2ccccc2C1 (centres undefined) | . | . | . | -24% | -8% | -11%
COc1ccc(-c2csc(NC(=O)c3ccc(OCC(=O)N4CCOCC4)c(OC)c3)n2)cc1 | -79* | -21% | -19% | 10µM* | -22% | 7.3µM*
CCCCN(C(=O)Cc1ccc(S(=O)(=O)N2CCOCC2)s1)c1ccccc1 | 22 | 1% | 8% | 21µM* | 2% | ?
SMILES | IL-1B inflam inh | HT1080NT lethal | HT1080 IDH1KD tx | DT40 TDP1 no CPT | ALOX12 inh | TDP1 cell CPT
CCN(CC)C(=O)CSC1=C(C#N)C(c2cccs2)C=C(C)N1 (centres undefined) | -13 | 2% | -2% | 23µM* | ? | ?
CCCNC(=O)N1CCN(C(c2ccccc2)c2ccccc2)CC1 | -26 | -2% | -2% | -27% | -6% | -25%
CC1(c2ccccc2)N(Cc2ccccc2F)C(=O)OC12CCN(C(=O)COc1ccccc1C(N)=O)CC2 (centres undefined) | . | . | . | . | 1% | .
Cc1cccc(Oc2coc3cc(OCC(=O)OC4CCCCC4)ccc3c2=O)c1 | . | . | . | . | -6% | .
COc1ccc(CNC(=O)C(c2ccco2)N(C(=O)c2snc(C(N)=O)c2N)c2ccccc2OC)cc1 (centres undefined) | ? | -8% | -4% | ? | -10% | 0%
COc1ccc(NC(=O)Cn2c(-n3nc(C)cc3C)nc(C)cc2=O)cc1 | . | . | . | . | -4% | .
C[C@@H]1CN([C@@H](C)CO)C(=O)c2cc(NC(=O)c3ccccc3)ccc2O[C@@H](C)CCCCO[C@@H]1CN(C)S(=O)(=O)c1ccc(F)cc1 | -18 | -6% | -10% | 21µM* | -7% | ?
O=C(O)CCC(=O)OCCCc1ccccc1 | . | . | . | . | 3% | .
Cc1ccc(C)c(NC(=O)N2CCN(c3nnc(C)c4c(C)n(-c5ccccc5)nc34)CC2)c1 | . | . | . | -3% | -29% | -12%
CCOc1ccccc1N1CCN(c2nc(N)c(C#N)c(CC#N)c2C#N)CC1 | 2 | -6% | -5% | 21µM* | -14% | ?
CCS(=O)(=O)N1CCC(Cc2nncn2Cc2ccccc2)C1 (centres undefined) | . | . | . | . | 1% | .
COc1ccc(NC(=O)CC(c2ccccc2)c2ccco2)cc1 (centres undefined) | -5 | ? | -17% | 16µM* | 6% | ?
O=c1cc(-c2ccccc2Cl)oc2c(NS(=O)(=O)c3ccccc3OC(F)(F)F)ccc(O)c12 | -10 | ? | -29% | ? | ? | 21µM*
O=C(COC(=O)c1ccc(O)cc1)Nc1ccc(S(=O)(=O)N2CCOCC2)cc1 | 14 | -1% | 1% | -11% | -24% | -7%
COC(=O)COc1ccc(-c2nn(C)c(=O)c3ccccc23)cc1 | 7 | 0% | 10% | -19% | -9%[57.4 µM] | -3%
Cc1ccc(C(=O)/C=C/c2ccc3c(c2)OCCO3)c(O)c1 | -93* | -18% | -19% | ? | 0% | ?
CCN(CC)S(=O)(=O)c1ccc(C(=O)NCCN2C(=O)S/C(=C\c3cccnc3)C2=O)cc1 | 15 | -1% | -8% | 18µM* | -21% | ?
CCCC1=NN(C(=O)C(=O)Nc2ccc(Br)cc2)C(O)(C(F)(F)F)C1 (centres undefined) | 21 | 13µM* | 16µM* | 4.6µM* | ? | 4.1µM*
CC(C)c1cc(C(=O)NC2CC2)c2cnn(C(C)C)c2n1 | . | . | . | . | -7% | .
